According to PubChem BioAssay:
A number with no mark means an inactive call. The source made the active and inactive calls.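 Rule for the calls: active = inhibition at or above 50% relative to wild type and mutant plate controls; inactive = inhibition below 50%.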

Experiment: inhibitors of Chlamydomonas gravitaxis, primary screen, whole organism, Chlamydomonas reinhardtii, WT vs cilia-less mutant, absorbance, 96-well (AID 463189);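 note: 0% = wild type cc124 cells in DMSO and 100% = ciliumless bld1 mutant cells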
Conditions: OD600 absorbance, 2 days, at 10 µM, hits give high values

| Compound | inhibition |
| --- | --- |
| COc1cc2c(cc1C(F)(F)F)N(C(=O)Nc1cc(F)cc(-c3cccnc3)c1)CC2 | 0.852% |
| CC/C(=C(\c1ccccc1)c1ccc(OCCN(C)C)cc1)c1ccccc1 | 50.3% (active) |
| Cn1c(=O)c2[nH]c(-c3ccc(S(=O)(=O)O)cc3)nc2n(C)c1=O | -2.33% |
| NC/C=C\C(=O)O | 3.63% |
| CC(=O)Oc1ccccc1C(=O)O | -5.84% |
| NC1C=CC=C(C(=O)O)C1 (stereo not given) | -4.63% |
| N[C@H]1CONC1=O | 6.36% |
| N#CC(C#N)=C(N)/C(C#N)=C/c1ccc(O)cc1 | 5.33% |
| NCC1OC(O[C@@H]2[C@H](O)C(OC3C(O)C(N)CC(N)C3OC3OC(CO)C(O)C(O)C3N)O[C@@H]2CO)C(N)C(O)C1O (stereo not given in full) | 4.9% |
| OC(CN1CCC(Cc2ccc(F)cc2)CC1)c1ccc(Cl)cc1 (stereo not given) | -0.098% |
| C1CCc2nnnn2CC1 | 5.68% |
| Cc1cc(C)c(NC(=O)C[C@H](CC(=O)O)c2cccc3ccccc23)c(C(=O)N2CCC3(CCCC3)CC2)c1 | 13.6% |
| CC(=O)CCCCn1c(=O)c2c(ncn2C)n(C)c1=O | -0.901% |
| CCN(CC)CCOC(=O)c1cc(Cl)c(N)cc1OC | 2.34% |
| O=c1c(O)c(-c2ccc(O)c(O)c2)oc2cc(O)cc(O)c12 | 2.39% |
| O=c1[nH]cc(F)c(=O)[nH]1 | 2.19% |
| CCCCNc1ccc(C(=O)OCCN(C)C)cc1 | 8.43% |
| O=c1c(O)c(-c2cc(O)c(O)c(O)c2)oc2cc(O)cc(O)c12 | 9.46% |
| Nc1ccc(S(=O)(=O)Nc2ccnn2-c2ccccc2)cc1 | -0.772% |
| Cc1cc(N)c2ccccc2[n+]1CCCCCCCCCCCCCC[n+]1c(C)cc(N)c2ccccc21 | 154% (active) |

| Compound | inhibition |
| --- | --- |
| NCCc1ccc(O)c(O)c1 | -0.97% |
| CCCCN1CCC(n2c(=O)[nH]c3ccccc32)CC1 | 4.67% |
| O=C(N[C@@H](Cc1ccccc1)C(=O)CCl)OCc1ccccc1 | 0.05% |
| Nc1ccc2c3c(cccc13)C(=O)NC2=O | 32.5% |
| CC(C)Cn1c(=O)n(C)c(=O)c2[nH]cnc21 | 1.72% |
| CC(C)C[C@H](NC(=O)[C@H](O)[C@H](N)Cc1ccccc1)C(=O)O | -10.7% |
| Cc1ccc(/C(=C\CN2CCCC2)c2ccccn2)cc1 | 11.6% |
| CC(C)(CO)Cc1cc(C(C)(C)C)c(O)c(C(C)(C)C)c1 | -2.65% |
| CCn1c(=O)c2[nH]c(-c3ccccc3)nc2n(CC)c1=O | -1.12% |
| CC(C)C1C2CCC(C2)C1N (stereo not given) | 3.56% |
| O=C(O)CCCCCC[C@H]1C(=O)NC(=O)N1CC[C@@H](O)C1CCCCC1 | -0.469% |
| CCCCC#Cc1nc(N)c2ncn([C@@H]3O[C@H](C(=O)NCC)[C@@H](O)[C@H]3O)c2n1 | -3.94% |
| CNC(=O)[C@H]1O[C@@H](n2cnc3c(NCc4cccc(I)c4)ncnc32)C(O)[C@H]1O (stereo not given in full) | 1.77% |
| C[N+](C)(CCCCCC[N+](C)(C)CCCN1C(=O)c2cccc3cccc(c23)C1=O)CCCN1C(=O)c2cccc3cccc(c23)C1=O | 101% (active) |
| Oc1ccc(Cn2cc[nH]c2=S)cc1 | 7.18% |
| COc1cc2c(cc1O)CC[C@@H]1[C@@H]2CC[C@]2(C)[C@@H](O)CC[C@@H]12 | -5.37% |
| O=C(O)/C=C/c1cnc[nH]1 | 1.11% |
| CN1CC(O)C(O)C(O)C1CO (stereo not given) | 10.5% |
| CN(C)CCN(Cc1cccs1)c1ccccn1 | 2.59% |
| COc1cc(Cc2cnc(N)nc2N)cc(OC)c1OC | 0.332% |
